Results on 50 compounds are retold here after PubChem BioAssay AID686979 (National Center for Advancing Translational Sciences (NCATS), 2013).

Among all 420,000 compounds or so, about 50,000 (12%) were called active. Inconclusive results (about 26%) are left out. Many of the other results were omitted from the sample, so actives are more common in it than they were. Unmarked numbers belong to inactive results. Calls come from the whole dose curve; as a rule, active = well fitted inhibition curve with a large enough effect; inconclusive = small, poorly fitted or top-dose-only effect; inactive = flat fitted curve, though single readings scatter.
% is set by controls: 0 for no effect and ±100 for the full control effect; potency is the fitted concentration of half-maximal effect.

A short description of the test: qHTS for Inhibitors of human tyrosyl-DNA phosphodiesterase 1 (TDP1): qHTS in cells in presence of CPT. Note: nearly all actives have a fitted effect of over 55% in size. The following applies: chicken DT40 Tdp1-/-;hTDP1 cells + 20 nM CPT, ATP luminescence, 48 h; series mostly up to 46.2 µM; activity change, negative = growth inhibition: at the top concentration. The gist of the method:
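Chicken DT40 Tdp1-/- cells stably complemented with human TDP1 were seeded at 400 cells/well in medium containing 20 nM camptothecin, exposed to pin-transferred compounds, and grown at 37 °C for at least 48 hr. Viability was read as ATP luminescence.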
Background: Quantitative high-throughput screening tests each substance at several concentrations.
As for `O=C(Nc1ccc(-n2cccn2)cc1)C1CCN(Cc2ccsc2)CC1`, the “activity change, negative = growth inhibition” value is 4.59%. `COc1ccccc1-n1cnc2cc(NS(=O)(=O)c3ccccc3)ccc21`: the “activity change, negative = growth inhibition” value is -23.5%.

As for `CCC(=O)c1ccc(OCC(=O)OCC(=O)NC2CCCCCC2)cc1`, the “activity change, negative = growth inhibition” value is -25.7%.

Take `COc1cc(C(=O)N(Cc2ccc(C(C)C)cc2)C2CCS(=O)(=O)C2)cc(OC)c1OC` (stereo not given): the “activity change, negative = growth inhibition” value was -0.678%. In the case of `CC(C)(C)OC(=O)N/N=C/c1ccc(C(=O)O)cc1`, the “activity change, negative = growth inhibition” value is 5.2%. Turning to `C[C@@H]1CN([C@H](C)CO)C(=O)CCCn2cc(nn2)CO[C@H]1CN(C)S(=O)(=O)c1ccc(Oc2ccccc2)nc1`, the “activity change, negative = growth inhibition” value was -12.2%. For `CCc1nn(CCCC(=O)NCc2ccccc2OC)c(=O)c2cc3occc3n12`, the “activity change, negative = growth inhibition” value is -20.1%.

`CCOC(=O)CSc1nnc(CNc2ccc(F)cc2)o1`: the “activity change, negative = growth inhibition” value was -0.543%. Take `CCOC(=O)C1CCN(C(=O)CC2C(=O)N(Cc3ccccc3)C(C)c3nc4ccccc4n32)CC1` (stereo not given): the “activity change, negative = growth inhibition” value is -26.1%. Take `COc1ccc(CN2C(=O)C(C)S/C2=N/N=C/c2ccco2)cc1` (stereo not given): the “activity change, negative = growth inhibition” value was -9.51%. For the compound `CN=C1C=C/C(=N/N=c2\ccn(O)cc2C)C=C1C`, the “activity change, negative = growth inhibition” value was 2.23%. `CN(C)NC(=O)c1csnc1-c1c(Cl)cccc1Cl`: the “activity change, negative = growth inhibition” value is 6.02%.

Regarding `CCOc1nc(-c2ccc(OC)cc2)ccc1-c1noc(-c2cc(OC)c(OC)c(OC)c2)n1`, the Potency is 5.17 µM (active).

Turning to `Cc1ccc(S(=O)(=O)N2C[C@@H]3CCCC[C@@H]3[C@@H](C)[C@H]2c2cn(Cc3ccccc3)c3ccc(F)cc23)cc1`, the Potency is 6.51 µM (active). As to `CSc1ccc(S(=O)(=O)N2CCC(C(=O)NCc3ccncc3)CC2)cc1`, the “activity change, negative = growth inhibition” value was 0.718%. For `CCO[C@H]1OC(C(=O)N2CCOCC2)=C[C@@H](c2ccc3c(c2)OCO3)[C@@H]1CCCO`, the “activity change, negative = growth inhibition” value is -0.536%. In the case of `O=c1o[nH]c(-c2ccccc2)c1N=Nc1c(F)cccc1Cl`, the “activity change, negative = growth inhibition” value was -4.76%. Consider `O=C(NCCc1ccccn1)c1nc(Cn2cc([N+](=O)[O-])cn2)no1`, for which the “activity change, negative = growth inhibition” value was 5.17%. `CC(C)(C)n1cnnc1Sc1ccc([N+](=O)[O-])cn1`: the “activity change, negative = growth inhibition” value was 20.6%. Same read-out and setting: under `CN(C)c1ccc(CNC(=O)CN2C(=O)COc3ccc(S(=O)(=O)N4CCCC4)cc32)cc1` stands 0.598%; under `Cc1cc(N2CCN(C)CC2)nc2ccc(NC(=S)N3CCOCC3)cc12`, 9.63%. Consider `COCc1c(C(=O)NC2CCCCC2)cnn1-c1nccc(-c2ccccc2OC)n1`, for which the activity change, negative = growth inhibition is 5.12% [at 9.04 µM]. Take `O=C(Nc1cc(Cl)cc(Cl)c1)c1ccc2c(c1)N(Cc1cccc(Cl)c1)C(=O)c1ccccc1S2=O` (stereo not given): the Potency is 3.66 µM (active).

With `CN1CCN(S(=O)(=O)c2ccc(NC(=S)NC(=O)C3CC3)cc2)CC1`, the “activity change, negative = growth inhibition” value was -0.132%. On to `Cc1cccc(N2CCN(C(=O)c3ccc4c(c3)CCN4S(=O)(=O)c3ccccc3)CC2)c1C`, for which the Potency was 5.8 µM (active).

Consider `CC(C)Cn1c(SCC(=O)Nc2ccc(Cl)cc2F)nc(O)cc1=O`, for which the “activity change, negative = growth inhibition” value was 26.8%. In the case of `CCOC(=O)c1cccc(NS(=O)(=O)c2cc(-c3cnc(C)o3)ccc2OC)c1`, the Potency was 10.3 µM (active). As to `CCCC(=O)Nc1cccc(NC(=S)NC(=O)C(C)Oc2ccc(Cl)cc2Cl)c1` (stereo not given), the “activity change, negative = growth inhibition” value was -2.94%.

Regarding `COc1ccccc1N(CC(=O)Nc1c(C)n(C)n(-c2ccccc2)c1=O)S(=O)(=O)c1ccccc1`, the “activity change, negative = growth inhibition” value was -1.58%.

On to `Cc1cc(C)cc(Oc2nc3c(C)cccn3c(=O)c2/C=C(\C#N)C(=O)NC2CCS(=O)(=O)C2)c1` (stereo not given), for which the Potency is 16.4 µM (active). `COc1ccc(/C=N/n2nnnc2N)cc1OC`: the “activity change, negative = growth inhibition” value is 18.6%. On to `CSc1nc(N(C)NC(=O)c2cccc(C)c2)c2ccccc2n1`, for which the Potency is 0.0517 µM (active). Consider `CCOC(=O)c1c(C)[nH]c(C(=O)OCC(=O)c2ccc(OC)cc2OC)c1C`, for which the “activity change, negative = growth inhibition” value was -17.3%. Turning to `CN1CCN(S(=O)(=O)c2ccc(N3CCN(c4ccccc4O)CC3)c([N+](=O)[O-])c2)CC1`, the Potency was 23.1 µM (active). As for `COc1ccccc1C(C)NC(=O)Cc1ccsc1` (stereo not given), the “activity change, negative = growth inhibition” value was -5.69%. As to `COc1ccccc1CC(=O)Nc1ccc(S(=O)(=O)N2CCCC2)cc1`, the “activity change, negative = growth inhibition” value is 16%. As to `O=[N+]([O-])c1ccccc1SNc1ccccn1`, the Potency was 20.6 µM (active). As to `Cc1ccnc(SCC(=O)Nc2cccc(S(=O)(=O)N3CCOCC3)c2)n1`, the “activity change, negative = growth inhibition” value is -17.4%. `COc1cccc(N2C(=O)CN(Cc3ccccc3)C2=S)c1`: the “activity change, negative = growth inhibition” value was -10.6%. Same read-out and setting: in the case of `Cc1ccc(S(=O)(=O)N(C)C)cc1NC(=O)c1ccccc1Br` it was 9.43%; in that of `C=C(C)C1CC=C(CO)CC1` (stereo not given), 15.1%. The same measure, in the same setting: in the case of `Cc1c(CN2CCCC(C(=O)c3cccc(Cl)c3)C2)c(=O)n(-c2ccccc2)n1C` (stereo not given) it was -1.58%; in that of `Cc1ccc2[nH]c3c(=O)n(CC(=O)NC(C)C)ncc3c2c1`, -21.8%.

`COc1cc(CCC(=O)N2CCN(c3ccccc3Cl)CC2)cc(OC)c1OC`: the Potency is 11.6 µM (active).

`CCC(C(=O)N1CCN(S(=O)(=O)c2sc(C(=O)O)c(C)c2C(=O)O)CC1)c1ccccc1` (stereo not given): the “activity change, negative = growth inhibition” value was -4.51%. As to `CCOC(=O)C1(Cc2cccc(OC)c2)CCN(C(C)CC(C)(C)O)CC1` (stereo not given), the “activity change, negative = growth inhibition” value was -9.64%. The same measure, in the same setting: under `O=C(CSc1n[nH]c(-c2cccnc2)n1)Nc1ccc(Cl)cc1` stands -6.52%. As for `CCOc1ccc(C2=CC(c3ccccc3)n3ncnc3N2)cc1` (stereo not given), the “activity change, negative = growth inhibition” value was -29.3%. In the case of `Cc1cccc(OCCSc2nc3ccc(NC(=O)COc4ccccc4C)cc3s2)c1`, the “activity change, negative = growth inhibition” value is -21.3%.

With `Cc1ccc(C)c(N2CCN(CCCNC(=O)Nc3ccc(Cl)cc3)CC2)c1`, the Potency is 7.31 µM (active).
